Test results from PubChem BioAssay (NCATS).
Results filed as inconclusive are left out. A call without a number means that no potency is given here. Calls of active or inactive are those of the source. Unless noted, calls follow the shape of the dose curve; as a rule, active = well fitted curve in the direction sought with a large enough effect; inconclusive = small, poorly fitted or top-dose-only effect, or another doubt; inactive = no such curve, though single readings can be large; an effect the other way counts as inactive or inconclusive.

What was measured:
[1] = P-glycoprotein substrates identified in KB-8-5-11 adenocarcinoma cell line, qHTS therapeutic library screen (AID 1346987); also: nearly all actives have a fitted effect of over 65% in size; also: potency is read from the fitted curve at half-maximal effect
Procedure, shortened: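 Luminescence from CellTiter-Glo, read 5 min after addition, quantified survival of KB-8-5-11 (P-gp-overexpressing) cells exposed to compounds for 72 h. AC50 was derived from concentration-response curves.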

[2] = molecular target: T1, Tyrosine-protein phosphatase non-receptor type substrate 1 (Homo sapiens) + Leukocyte surface antigen CD47 (Homo sapiens) (UniProt P78324+Q08722); experiment: CD47-SIRPalpha protein protein interaction - LANCE assay qHTS validation (AID 1347057; active = well fitted curve in the direction sought with a large enough effect in the signal ratio, with a control signal flat, not every such curve was filed as active; the % refers to the signal ratio; also: series mostly up to about 38 µM)
Procedure, shortened: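 Inhibition of soluble CD47/SIRPalpha ectodomain association by titrated compounds, measured as 665/615 nm time-resolved FRET ratio after sequential 30 min room-temperature incubations.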

[3] = molecular target: T1, Tyrosine-protein phosphatase non-receptor type substrate 1 (Homo sapiens) + Leukocyte surface antigen CD47 (Homo sapiens); experiment: CD47-SIRPalpha protein protein interaction - Alpha assay qHTS validation (AID 1347059);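 also: bead proximity luminescence from CD47 binding SIRPalpha after compound preincubation with SIRPalpha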
Procedure, shortened: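 SIRPalpha-biotin 25 nM + cpd, 30 min RT, dark; add CD47-His 12.5 nM, 30 min; add Ni-NTA/SAV beads 10 ug/mL, 30 min; AlphaScreen. Buffer PBS pH 7.4 + 0.05% IGEPAL CA-630. Non-biotinylated SIRPalpha as control inhibitor.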

[4] = NS1 protein of Zika virus - qHTS assay to identify small molecule inhibitors in human HEK 293 cells (AID 1347053); also: series mostly up to about 46 µM; nearly all actives have a fitted effect of over 55% in size
Procedure, shortened: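 Read-out is a two-antibody TR-FRET for ZIKV NS1, normalized between uninfected cells and infected cells. Compound added 1 h before MR766 infection at MOI 0.5; human HEK 293 cells incubated 24 h, 37 C.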

[5] = qHTS of pediatric cancer cell lines to identify multiple opportunities for drug repurposing: Primary screen for TC32 cells (AID 1347089); also: nearly all actives have a fitted effect of over 60% in size
Procedure, shortened: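 Measured quantity: luminescence from CellTiter-Glo, reflecting metabolically active TC32 cells following 48 h of compound. Curves came straight from multi-point titrations, with 8 or 11 points in primary and 11 in confirmatory screening.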

[6] = qHTS of pediatric cancer cell lines to identify multiple opportunities for drug repurposing: Primary screen for SJ-GBM2 cells (AID 1347091)
Procedure, shortened: (§1)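 Viability measured as metabolically active cells via CellTiter-Glo luminescence following 48 hours of compound exposure, 11-point dilutions in confirmatory testing. 500-1,000 cells/well plated 5 hours before dosing; controls were DMSO and 2.3 µM bortezomib.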

[7] = qHTS of pediatric cancer cell lines to identify multiple opportunities for drug repurposing: Primary screen for A673 cells (AID 1347092); also: nearly all actives have a fitted effect of over 45% in size; also: potency is read from the fitted curve at half-maximal effect
Procedure, shortened: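 Cells are plated, rested 5 h, dosed by pintool, incubated 48 h, then lysed with CellTiter-Glo and read by luminescence. DMSO is the neutral control; bortezomib at 2.3 uM final is the positive control.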

[8] = qHTS of pediatric cancer cell lines to identify multiple opportunities for drug repurposing: Primary screen for BT-37 cells (AID 1347094); also: series mostly up to about 57 µM
Procedure, shortened: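 500-1,000 cells/well; 5 h pre-incubation 37 °C/5% CO2; compound pinned; 48 h; CellTiter-Glo, 15 min RT; luminescence. MIPE 11-pt from 0.78 nM, NPC 8-pt from 0.59 nM final. Bortezomib 2.3 µM final as positive control.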

[9] = Natriuretic polypeptide receptor (hNpr1) antagonism - Pilot counterscreen GloSensor control cell line (AID 1347045; calls by dose curve; also: potency is read from the fitted curve at half-maximal effect)
Procedure, shortened: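 Cells were first seeded and incubated overnight at 37C, then loaded with 2% GloSensor substrate for 2 h. Compounds were added for 30 min at room temperature, followed by a baseline read, 50 uM SNP and a final read after 20 min.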

[10] = molecular target: Atrial natriuretic peptide receptor 1 (Homo sapiens) (UniProt P16066); experiment: Natriuretic polypeptide receptor (hNpr1) antagonism - Pilot screen (AID 1347049; calls by dose curve;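 also: agonist-evoked cGMP luminescence read 20 min after hNppA addition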; also: potency is read from the fitted curve at half-maximal effect)
Procedure, shortened: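 cGMP-sensor HEK293/hNpr1 cells, 1500/well, plated overnight at 37C. 2% GloSensor reagent, 2 h RT. Compound (23 nL pin transfer) 30 min RT, baseline luminescence pre-read. 0.1 nM hNppA, 20 min RT, post-read.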

[11] = molecular target: Atrial natriuretic peptide receptor 2 (Homo sapiens) (UniProt P20594); experiment: Natriuretic polypeptide receptor (hNpr2) antagonism - Pilot subtype selectivity assay (AID 1347050; calls by dose curve; also: potency is read from the fitted curve at half-maximal effect)
Procedure, shortened: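 Luminescence from a genetically encoded cGMP luciferase biosensor in hNpr2-expressing HEK293 cells is read before and 20 min after adding 1 nM hNppC. Test compounds, in interplate 1:5 titrations, are added 30-50 min ahead of the agonist.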

[12] = molecular target: T1, Tyrosine-protein phosphatase non-receptor type substrate 1 (Homo sapiens) + Leukocyte surface antigen CD47 (Homo sapiens); experiment: CD47-SIRPalpha protein protein interaction - HTRF assay qHTS validation (AID 1347058; active = well fitted curve in the direction sought with a large enough effect in the signal ratio, not every such curve was filed as active; the % refers to the signal ratio; also: series mostly up to about 38 µM)
Procedure, shortened: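 Soluble extracellular domains (6His-CD47, Avi-tag-biotinylated SIRPalpha) in PBS pH 7.4 with 0.05% IGEPAL CA-630. Compounds were preincubated 30 min at RT with CD47 and anti-His-Eu, then SIRPalpha and SAV-XL665 were added. TR-FRET 665/615 ratio.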

[13] = qHTS of pediatric cancer cell lines to identify multiple opportunities for drug repurposing: Primary screen for DAOY cells (AID 1347090); also: nearly all actives have a fitted effect of over 55% in size; also: potency is read from the fitted curve at half-maximal effect
Procedure, shortened: as §1

[14] = molecular target: Parathyroid hormone/parathyroid hormone-related peptide receptor (Homo sapiens) (UniProt Q03431); experiment: qHTS for PTHR1 Agonists: Optimization Screen against the NCGC LOPAC library (AID 1347079);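 also: GloSensor cAMP luminescence in HEK-293 GP2 cells expressing human PTHR1 with IBMX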
Procedure, shortened: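 HEK-293 GP2 cells, PTHR1 + GloSensor cAMP; 3000 cells/well, o/n. Luciferin + IBMX 0.5mM each (stock), 1 hr 37C. Cpd titration, 1 hr 37C. Lum after 15 min RT. Ctrl M-PTH(1-15) top 10uM.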

[15] = qHTS of pediatric cancer cell lines to identify multiple opportunities for drug repurposing: Primary screen for SK-N-MC cells (AID 1347093); also: series mostly up to about 46 µM
Procedure, shortened: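 Metabolically active cells were quantified by ATP-dependent luminescence (CellTiter-Glo, 15 min at room temperature) following 48 h treatment. Cells had been plated at 500-1,000 per well and settled for 5 h beforehand.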

Parathyroid hormone/parathyroid hormone-related peptide receptor (Homo sapiens), sequence (Q03431 whole entry, looked up): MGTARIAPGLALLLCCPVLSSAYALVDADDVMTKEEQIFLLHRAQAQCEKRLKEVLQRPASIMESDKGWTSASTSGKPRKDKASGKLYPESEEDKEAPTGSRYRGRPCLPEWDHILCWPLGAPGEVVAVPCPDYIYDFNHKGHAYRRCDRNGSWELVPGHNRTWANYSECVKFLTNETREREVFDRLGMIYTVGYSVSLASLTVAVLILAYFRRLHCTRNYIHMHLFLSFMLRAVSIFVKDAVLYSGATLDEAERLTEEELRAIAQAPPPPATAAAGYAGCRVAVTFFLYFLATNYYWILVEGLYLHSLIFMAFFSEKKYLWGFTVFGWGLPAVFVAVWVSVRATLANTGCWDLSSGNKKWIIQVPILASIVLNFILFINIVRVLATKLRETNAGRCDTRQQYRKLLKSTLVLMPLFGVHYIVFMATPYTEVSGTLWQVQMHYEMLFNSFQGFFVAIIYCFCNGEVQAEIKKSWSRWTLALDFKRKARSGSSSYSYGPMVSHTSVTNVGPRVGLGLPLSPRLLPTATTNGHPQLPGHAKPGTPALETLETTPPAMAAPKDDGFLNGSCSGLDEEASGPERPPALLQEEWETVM
Atrial natriuretic peptide receptor 1 (Homo sapiens), sequence (P16066 whole entry, looked up): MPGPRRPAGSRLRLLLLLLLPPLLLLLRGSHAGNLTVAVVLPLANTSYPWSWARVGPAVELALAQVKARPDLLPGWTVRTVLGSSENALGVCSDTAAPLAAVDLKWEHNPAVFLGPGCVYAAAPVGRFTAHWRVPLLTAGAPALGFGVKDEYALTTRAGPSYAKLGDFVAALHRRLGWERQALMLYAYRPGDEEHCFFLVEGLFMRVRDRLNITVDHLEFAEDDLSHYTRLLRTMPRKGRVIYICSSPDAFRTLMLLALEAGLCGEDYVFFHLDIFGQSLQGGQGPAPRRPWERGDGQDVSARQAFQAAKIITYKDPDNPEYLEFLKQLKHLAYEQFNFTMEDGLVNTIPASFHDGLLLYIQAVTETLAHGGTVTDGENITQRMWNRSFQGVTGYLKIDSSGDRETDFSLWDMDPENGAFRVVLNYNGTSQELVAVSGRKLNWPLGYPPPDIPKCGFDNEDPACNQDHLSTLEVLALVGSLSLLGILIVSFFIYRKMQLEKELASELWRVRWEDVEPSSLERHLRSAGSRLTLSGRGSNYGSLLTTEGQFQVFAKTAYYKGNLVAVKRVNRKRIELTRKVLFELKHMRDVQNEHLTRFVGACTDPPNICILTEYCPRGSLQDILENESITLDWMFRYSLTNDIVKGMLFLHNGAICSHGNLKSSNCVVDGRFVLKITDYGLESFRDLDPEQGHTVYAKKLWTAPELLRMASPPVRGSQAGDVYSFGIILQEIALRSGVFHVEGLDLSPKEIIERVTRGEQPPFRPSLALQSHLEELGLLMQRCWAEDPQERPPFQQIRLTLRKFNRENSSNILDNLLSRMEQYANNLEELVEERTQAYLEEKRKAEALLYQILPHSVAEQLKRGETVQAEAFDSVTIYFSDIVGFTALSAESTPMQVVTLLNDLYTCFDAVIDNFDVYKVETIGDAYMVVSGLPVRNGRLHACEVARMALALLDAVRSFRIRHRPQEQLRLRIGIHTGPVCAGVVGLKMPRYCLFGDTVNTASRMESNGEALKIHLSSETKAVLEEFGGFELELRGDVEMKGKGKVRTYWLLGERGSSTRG
T1 sequence (P78324 whole entry, looked up, the tested form may be a part): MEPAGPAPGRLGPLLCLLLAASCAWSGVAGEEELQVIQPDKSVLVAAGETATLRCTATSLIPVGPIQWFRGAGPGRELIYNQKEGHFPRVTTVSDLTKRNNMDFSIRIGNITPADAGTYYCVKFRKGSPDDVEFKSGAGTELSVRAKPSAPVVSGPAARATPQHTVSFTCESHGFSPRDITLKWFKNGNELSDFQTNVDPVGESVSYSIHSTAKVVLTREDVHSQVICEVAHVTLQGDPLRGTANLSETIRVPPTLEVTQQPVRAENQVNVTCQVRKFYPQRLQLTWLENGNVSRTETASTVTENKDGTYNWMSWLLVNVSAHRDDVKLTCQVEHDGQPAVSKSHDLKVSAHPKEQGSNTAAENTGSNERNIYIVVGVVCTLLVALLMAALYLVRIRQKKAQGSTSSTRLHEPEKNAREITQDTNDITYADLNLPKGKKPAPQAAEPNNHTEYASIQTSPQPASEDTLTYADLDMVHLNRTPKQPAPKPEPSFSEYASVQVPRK
T1 sequence (Q08722 whole entry, looked up, the tested form may be a part): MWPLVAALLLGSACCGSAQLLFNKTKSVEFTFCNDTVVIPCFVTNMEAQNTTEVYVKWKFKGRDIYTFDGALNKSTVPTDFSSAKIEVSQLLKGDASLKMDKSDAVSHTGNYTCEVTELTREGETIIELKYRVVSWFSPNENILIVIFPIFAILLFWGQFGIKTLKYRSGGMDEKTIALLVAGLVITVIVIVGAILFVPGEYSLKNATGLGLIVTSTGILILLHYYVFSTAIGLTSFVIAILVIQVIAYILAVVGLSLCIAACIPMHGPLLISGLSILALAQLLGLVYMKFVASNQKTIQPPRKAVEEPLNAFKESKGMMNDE
Atrial natriuretic peptide receptor 2 (Homo sapiens), sequence (P20594 whole entry, looked up): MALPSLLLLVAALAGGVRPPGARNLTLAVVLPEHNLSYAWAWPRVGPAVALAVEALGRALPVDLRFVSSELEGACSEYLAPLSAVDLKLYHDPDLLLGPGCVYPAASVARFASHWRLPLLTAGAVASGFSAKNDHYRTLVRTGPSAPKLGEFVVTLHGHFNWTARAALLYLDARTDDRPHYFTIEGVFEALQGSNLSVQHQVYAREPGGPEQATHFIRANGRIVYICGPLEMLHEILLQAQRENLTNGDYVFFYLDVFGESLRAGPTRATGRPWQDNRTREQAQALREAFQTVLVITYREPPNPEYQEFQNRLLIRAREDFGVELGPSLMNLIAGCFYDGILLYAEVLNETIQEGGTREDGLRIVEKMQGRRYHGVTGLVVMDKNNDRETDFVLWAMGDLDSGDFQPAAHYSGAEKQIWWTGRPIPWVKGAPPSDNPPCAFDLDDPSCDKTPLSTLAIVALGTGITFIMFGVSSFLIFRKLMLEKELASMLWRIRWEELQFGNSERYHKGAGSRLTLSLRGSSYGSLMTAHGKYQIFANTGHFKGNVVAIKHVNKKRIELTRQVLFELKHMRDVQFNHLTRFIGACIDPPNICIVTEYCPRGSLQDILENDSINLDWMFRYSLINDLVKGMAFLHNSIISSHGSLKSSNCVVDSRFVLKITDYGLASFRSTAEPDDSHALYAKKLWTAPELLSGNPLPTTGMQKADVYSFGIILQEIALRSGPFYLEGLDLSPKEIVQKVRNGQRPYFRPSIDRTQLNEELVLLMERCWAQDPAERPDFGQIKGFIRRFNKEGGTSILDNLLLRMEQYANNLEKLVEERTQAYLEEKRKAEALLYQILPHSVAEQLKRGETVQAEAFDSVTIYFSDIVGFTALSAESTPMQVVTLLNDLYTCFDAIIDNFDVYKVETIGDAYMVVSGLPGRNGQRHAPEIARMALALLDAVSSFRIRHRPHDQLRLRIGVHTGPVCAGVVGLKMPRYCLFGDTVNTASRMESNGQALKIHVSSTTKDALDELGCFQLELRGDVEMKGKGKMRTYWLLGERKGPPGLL

CCN(CC)CCCCNc1ncc2cc(-c3c(Cl)cccc3Cl)c(NC(=O)NC(C)(C)C)nc2n1
Potency [1]: 16.4 µM (active)
Potency [2]: inactive
Potency [3]: inactive

CCCCCCCCCCCCCCCCCC(=O)O
Potency [1]: inactive
Potency [4]: inactive
Potency [5]: inactive
Potency [6]: inactive
Potency [7]: inactive
Potency [8]: inactive

COc1cc(C(O)CO)ccc1OS(=O)(=O)O (stereo not given)
Potency [9]: inactive
Potency [10]: inactive
Potency [11]: inactive
Potency [4]: inactive
Potency [2]: inactive
outcome [12]: inactive
Potency [3]: inactive

CN(C)c1nc2c(Br)c(Br)c(Br)c(Br)c2[nH]1
Potency [9]: inactive
Potency [10]: inactive
Potency [11]: inactive

C#C[C@]1(O)CC[C@H]2[C@@H]3CCc4cc(O)ccc4[C@H]3CC[C@@]21C
Potency [1]: 6.51 µM (active)
Potency [4]: inactive
Potency [13]: 13.3 µM (active)
Potency [7]: 26.6 µM (active)

C=CC(C)=C[C@@]1(C)SC(=O)C(C)=C1O
Potency [9]: inactive
Potency [10]: inactive
Potency [11]: inactive
Potency [4]: inactive
Potency [2]: inactive
outcome [12]: inactive
Potency [3]: inactive
Potency [14]: inactive

CC(C)CC(NP(=O)(O)O[C@@H]1O[C@@H](C)[C@H](O)[C@@H](O)[C@H]1O)C(=O)NC(Cc1c[nH]c2ccccc12)C(=O)O (stereo not given in full)
Potency [9]: inactive
Potency [10]: inactive
Potency [11]: inactive
Potency [4]: inactive
Potency [2]: inactive
outcome [12]: inactive
Potency [3]: inactive

O=C(OCc1ccccc1)c1ccccc1
Potency [1]: inactive
Potency [4]: inactive
Potency [5]: inactive
Potency [6]: inactive
Potency [7]: inactive
Potency [15]: inactive
Potency [8]: inactive

CO[C@@]1(NC(=O)Cc2cccs2)C(=O)N2C(C(=O)O)=C(COC(N)=O)CS[C@@H]21
Potency [1]: inactive
Potency [4]: inactive
Potency [5]: inactive
Potency [6]: inactive
Potency [7]: inactive
Potency [8]: inactive

Cc1ccc(C(=O)c2ccc(CC(=O)O)n2C)cc1
Potency [1]: inactive
Potency [4]: inactive
Potency [5]: inactive
Potency [6]: inactive
Potency [7]: inactive
Potency [15]: inactive
Potency [8]: inactive

O=C(O)Cc1ccc(-c2ccccc2)cc1
Potency [1]: inactive
Potency [4]: inactive
Potency [5]: inactive
Potency [6]: inactive
Potency [7]: inactive
Potency [8]: inactive

C=CCCCCCCCCC(=O)O
Potency [1]: inactive
Potency [4]: inactive
Potency [5]: inactive
Potency [13]: inactive
Potency [6]: inactive
Potency [7]: inactive
Potency [8]: inactive

N#C/C(=C\c1c[nH]c2ccccc12)C(=O)c1ccc(O)c(O)c1
Potency [9]: inactive
Potency [10]: inactive
Potency [11]: inactive
Potency [14]: inactive

CNC(=O)[C@H]1O[C@@H](n2cnc3c(NCc4cccc(I)c4)ncnc32)[C@H](O)[C@@H]1O
Potency [9]: inactive
Potency [10]: inactive
Potency [11]: inactive
Potency [4]: inactive
Potency [2]: inactive
outcome [12]: inactive
Potency [3]: inactive
Potency [14]: inactive

O=[N+]([O-])c1ccc2c(c1)S(=O)(=O)C=C2
Potency [9]: 9.27 µM (active)
Potency [10]: 10.7 µM (active)
Potency [11]: 5.85 µM (active)
Potency [2]: inactive
Potency [3]: inactive

Oc1ccc(C2CNCc3sccc32)cc1O (stereo not given)
Potency [9]: inactive
Potency [10]: inactive
Potency [11]: inactive
Potency [4]: inactive
outcome [12]: inactive
Potency [3]: inactive
Potency [14]: inactive

Nc1ncnc2c1ncn2[C@@H]1O[C@H](COP(=O)(O)CP(=O)(O)OP(=O)(O)O)[C@@H](O)[C@H]1O
Potency [9]: inactive
Potency [10]: inactive
Potency [11]: inactive
Potency [4]: inactive
Potency [2]: inactive
outcome [12]: inactive
Potency [3]: inactive
Potency [14]: inactive

CCCCN1CCC(n2c(=O)[nH]c3ccccc32)CC1
Potency [9]: inactive
Potency [10]: inactive
Potency [11]: inactive
Potency [14]: inactive

C[N+]1(C)CCC(OC(=O)C(c2ccccc2)c2ccccc2)CC1
Potency [9]: inactive
Potency [10]: inactive
Potency [11]: inactive
Potency [4]: inactive
Potency [2]: inactive
outcome [12]: inactive
Potency [14]: inactive

CC(=O)SCC[N+](C)(C)C
Potency [9]: inactive
Potency [10]: inactive
Potency [11]: inactive
Potency [4]: inactive
Potency [2]: inactive
outcome [12]: inactive
Potency [3]: inactive
Potency [14]: inactive

Cc1nc2sccn2c(=O)c1CCN1CCC(=C(c2ccccc2)c2ccc(F)cc2)CC1
Potency [9]: inactive
Potency [10]: inactive
Potency [11]: inactive
Potency [14]: inactive

N=c1ccn2c(n1)O[C@H]1[C@H](O)[C@@H](CO)O[C@H]12
Potency [9]: inactive
Potency [10]: inactive
Potency [11]: inactive
Potency [4]: inactive
Potency [2]: inactive
outcome [12]: inactive
Potency [3]: inactive
Potency [14]: inactive

Nc1nc(Cl)nc2c1ncn2[C@@H]1O[C@H](CO)[C@@H](O)[C@H]1O
Potency [9]: inactive
Potency [10]: inactive
Potency [11]: inactive
Potency [4]: inactive
outcome [12]: inactive
Potency [3]: inactive
Potency [14]: inactive

O=C(O)CC[C@@H](C(=O)O)N1C(=O)c2ccccc2C1=O
Potency [9]: inactive
Potency [10]: inactive
Potency [11]: inactive
Potency [4]: inactive
outcome [12]: inactive
Potency [3]: inactive
Potency [14]: inactive

CN1C2CCC1CC(OC(=O)C(O)c1ccccc1)C2 (stereo not given)
Potency [9]: inactive
Potency [10]: inactive
Potency [11]: inactive
Potency [4]: inactive
Potency [2]: inactive
outcome [12]: inactive
Potency [14]: inactive

CN(C)C(N)=NCCC[C@H](N)C(=O)O
Potency [9]: inactive
Potency [10]: inactive
Potency [11]: inactive
Potency [4]: inactive
Potency [2]: inactive
outcome [12]: inactive
Potency [3]: inactive
Potency [14]: inactive

CNc1ncnc2c1ncn2[C@@H]1O[C@H](CO)[C@@H](O)[C@H]1O
Potency [9]: inactive
Potency [10]: inactive
Potency [11]: inactive
Potency [4]: inactive
Potency [2]: inactive
outcome [12]: inactive
Potency [14]: inactive
